Assay outcomes as filed in PubChem BioAssay.
SENP6 block: SENP6 protease inhibitors, primary screen, biochemical, luminescence, uHTS. 330,000 tested, 1.8% active. inhibition, % at 10 µM. Sentrin-specific protease 6 (Homo sapiens), Q9GZR1. Recombinant SENP6 catalytic domain, aminoluciferin luminescence;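 active = inhibition above about 50% at the single tested dose, limit read from the data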
Target sequence (Q9GZR1 628-1112 limits assumed): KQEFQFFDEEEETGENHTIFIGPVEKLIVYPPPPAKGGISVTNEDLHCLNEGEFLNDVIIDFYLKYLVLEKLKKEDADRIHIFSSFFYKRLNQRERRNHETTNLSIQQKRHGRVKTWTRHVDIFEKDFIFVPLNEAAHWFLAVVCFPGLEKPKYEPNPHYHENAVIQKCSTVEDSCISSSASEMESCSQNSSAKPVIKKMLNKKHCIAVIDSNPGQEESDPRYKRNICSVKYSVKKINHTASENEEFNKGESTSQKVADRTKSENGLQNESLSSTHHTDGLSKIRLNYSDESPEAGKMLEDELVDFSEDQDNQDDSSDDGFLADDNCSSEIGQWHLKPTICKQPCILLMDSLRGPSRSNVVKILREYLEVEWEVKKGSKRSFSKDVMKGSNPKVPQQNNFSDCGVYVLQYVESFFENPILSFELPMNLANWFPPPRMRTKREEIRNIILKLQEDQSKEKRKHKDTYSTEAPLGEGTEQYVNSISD
SENP7 block: SENP7 protease inhibitors, primary screen, biochemical, luminescence, uHTS | recombinant SENP7, Z-RLRGG-aminoluciferin luminescence, 40 min | inhibition, % at 5 µM | 330,000 tested, 1.5% active | AID 434973, 2010;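 active = inhibition above about 50% at the single test dose, limit read from the data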
SENP8 block-1: SENP8 protease inhibitors, primary screen, biochemical, luminescence. Sentrin-specific protease 8 (Homo sapiens), Q96LD8. purified SENP8, Z-RLRGG-aminoluciferin cleavage. inhibition, % at 10 µM. 330,000 tested, 1.2% active. AID 2540, 2010; in the data active = inhibition above about 50%
SENP8 block-2: human SENP8 protease inhibitors, primary screen, biochemical, fluorescence, Nedd8 protein substrate, uHTS; Sentrin-specific protease 8 (Homo sapiens), Q96LD8; recombinant SENP8; inhibition, % at 20 µM; 360,000 tested, 0.64% active; AID 602440, 2012; in the data active = inhibition mostly above about 40%, no sharp cut-off; inactive = mostly below about 27%
HSP90 refold inh: HSP90 inhibitors, primary screen, cell lysate, luminescence; Heat shock protein HSP 90 (rabbit reticulocyte lysate; luciferase refolding); Rabbit reticulocyte lysate, luciferase refolding luminescence, 3 h; inhibition, % at 5.6 µM; 290,000 tested, 0.91% active; AID 1789, 2009;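 active = inhibition above the screen-wide mean plus 3 SD, computed separately per campaign, cut at about 16% in these data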;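 also: inhibitors lower the luminescence because luciferase stays unfolded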
SENP8 confirm: SENP8 protease inhibitors, retest, confirmation, biochemical, luminescence, single concentration; AID 488912, 2010; 6,200 tested, 40% active; shares compounds with SENP7 block; inhibition, % at 12.5 µM; Recombinant SENP8, Z-RLRGG-aminoluciferin luminescence, 60 min;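 active = mean inhibition across replicates above about 50%, limit read from the data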
SENP6 confirm: SENP6 protease inhibitors, confirmation, biochemical, luminescence, single concentration. shares compounds with SENP7 block. recombinant SENP6, Z-RLRGG-aminoluciferin luminescence. AID 488915, 2010. inhibition, % at 12.5 µM. 6,200 tested, 58% active
SENP7 conf: SENP7 protease inhibitors, retest, confirmation, biochemical, luminescence, single concentration | inhibition, % at 12.5 µM | shares compounds with SENP7 block | recombinant SENP7, Z-RLRGG-aminoluciferin luminescence, 40 min | 6,200 tested, 69% active
Casp3 SENP sel: caspase-3 protease inhibitors, confirmation, selectivity assay for SENP inhibitor project, biochemical, single concentration; shares compounds with SENP7 block; purified caspase-3, Z-DEVD-aminoluciferin luminescence, 60 min; inhibition, % at 12.5 µM; 6,200 tested, 60% active;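 active = mean inhibition above about 50%, limit read from the data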
Target sequence (P42574 28-227 limits assumed): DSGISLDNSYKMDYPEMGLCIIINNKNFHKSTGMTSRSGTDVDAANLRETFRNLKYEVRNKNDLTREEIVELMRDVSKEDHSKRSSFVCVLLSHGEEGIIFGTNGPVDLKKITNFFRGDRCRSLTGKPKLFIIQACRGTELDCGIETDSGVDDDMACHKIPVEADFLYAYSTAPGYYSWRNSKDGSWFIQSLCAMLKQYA
SENP luc ctr: counter-screen for SENP inhibitors: luminescence interference; 6,200 tested, 39% active; shares compounds with SENP7 block; inhibition, % at 12.5 µM; Pre-incubated SENP8/Z-RLRGG-aminoluciferin, luciferase luminescence interference;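 active = mean inhibition above about 50% when retested at one dose, limit read from the data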
Hits are given with their value; n = inactive; x = no result given. Shown are actives, neighbours in structure and some others; about 2.8% of the full set was active somewhere.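 The calls were made as follows, unless noted: active = mean inhibition above about 50% in the one-dose retest (limit read from the data); inactive = the rest.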

SMILES | SENP6 block | SENP7 block | SENP8 block-1 | SENP8 block-2 | HSP90 refold inh | SENP8 confirm | SENP6 confirm | SENP7 conf | Casp3 SENP sel | SENP luc ctr
CC(C)(C)c1ccc(C(=O)OCC(=O)Nc2sc3c(c2C#N)CCC3)cc1 | n | n | n | n | n | x | x | x | x | x
Cc1cc(C)c(-c2nc3ccccc3s2)[nH]1 | n | n | 59 | n | n | 81 | 90 | 99 | 76 | 70
CCCn1c(SCC(=O)c2ccc3c(c2)OCCO3)nc2c1c(=O)n(C)c(=O)n2C | x | x | x | n | n | x | x | x | x | x
NC(=O)c1ccc(-c2ncc(-c3ccccc3)o2)cc1 | n | 52 | n | n | n | n | 52 | 59 | n | n
COCCCNC(=O)c1ccccc1Oc1ccccc1 | n | n | n | n | n | x | x | x | x | x
O=C(NC(=S)Nc1ccc(NC(=O)c2cccs2)cc1)c1cc2ccccc2o1 | n | n | n | n | n | x | x | x | x | x
O=C(/C=C/c1ccc(Cl)cc1)N1CCN(c2ccccn2)CC1 | n | n | n | n | n | x | x | x | x | x
COc1ccc(-c2cccc(C(=O)Nc3cccc(C(=O)O)c3)c2)cc1 | 84 | 59 | 53 | n | n | 69 | 83 | 96 | n | 77
CSc1ccc(/C=N/NC(=O)c2sccc2C)cc1 | 94.3 | 100.4 | 92.3 | n | n | n | 60.6 | 101.3 | 62.8 | n
COc1ccc(C(=O)Nc2ccc([N+](=O)[O-])cn2)cc1OC | n | n | n | n | n | x | x | x | x | x
COc1cccc(NC(=O)Nc2nc(SC)ns2)c1 | 90 | 77 | 82 | n | n | 76 | 77 | 96 | 76 | 86
Cc1ccc(OCC(=O)Nc2cc(S(=O)(=O)N3CCOCC3)ccc2Cl)c([N+](=O)[O-])n1 | n | n | n | n | n | x | x | x | x | x
FC(F)(F)c1ccc(NCc2ccccn2)nc1 | n | n | n | n | n | x | x | x | x | x
NNC(=O)CNc1cccc(Cl)c1 | n | n | n | n | n | x | x | x | x | x
COc1ccc(NC(=O)Nc2ccccc2C(N)=O)cc1 | 96 | 96 | 91 | n | n | n | 95 | 102 | 98 | 89
Cc1ccc(C2=NN(S(C)(=O)=O)C(c3ccc4c(c3)OCO4)C2)cc1 (stereo not given) | 67.5 | 59.4 | n | n | n | n | 62.8 | 89.8 | 70.6 | n
O=C(NCCCN1CCN(c2ccccc2F)CC1)Nc1ccc(F)cc1 | n | n | n | n | n | x | x | x | x | x
O=C(CNC(=S)N(Cc1ccc(F)cc1)C1CCCCC1)NCC1CCCO1 (stereo not given) | n | n | n | n | n | x | x | x | x | x
COc1ccc2cc(C(c3nnnn3C3CCCC3)N3CCc4ccccc4C3)c(=O)[nH]c2c1 (stereo not given) | n | 74 | 66 | n | n | n | n | n | n | n
c1ccc2nc(-c3ccncc3)ccc2c1 | 53.3 | n | n | n | n | n | n | 60.5 | 67.1 | n
CCc1nnc(NC(=O)CC(=O)Nc2ccccc2C(=O)O)s1 | 78.5 | 55.3 | n | n | n | 68.1 | 63.4 | 89.4 | 87.5 | 70.8
COc1cc(C=O)ccc1OCc1cccc(Br)c1 | n | n | n | n | n | x | x | x | x | x
Cc1cccc(Nc2nc(-c3cccs3)cs2)n1 | 90 | 81 | 89 | n | n | n | 96 | 102 | 76 | 87
COc1cc(OC)cc(C(=O)NCCCCNC(=O)c2cc(OC)cc(OC)c2)c1 | n | n | n | n | x | x | x | x | x | x
c1ccc(Cn2c(-c3ccco3)nc3nc4ccccc4nc32)cc1 | 89 | 52 | 75 | n | n | n | 82 | 96 | 82 | n
SMILES | SENP6 block | SENP7 block | SENP8 block-1 | SENP8 block-2 | HSP90 refold inh | SENP8 confirm | SENP6 confirm | SENP7 conf | Casp3 SENP sel | SENP luc ctr
Cc1cc(S(=O)(=O)N2CCOCC2)ccc1OCC(=O)N1CCC(C)CC1 | n | n | n | n | n | x | x | x | x | x
Oc1c(/C=N/Nc2cccc3cccnc23)ccc2ccccc12 | 52 | n | n | n | n | n | n | n | n | n
O=C(Nc1scc(-c2ccccc2)c1C(=O)O)c1ccc(F)cc1 | 91 | 71 | 92 | n | n | 93 | 94 | 102 | 96 | 92
Fc1ccc2nc(Nc3nc4cc5c(cc4s3)OCCO5)sc2c1 | 71 | n | 52 | n | n | n | n | n | n | n
COc1ccc(-n2c(C)cc(/C=C3/SC(=S)N(C)C3=O)c2C)cc1 | x | x | x | n | n | x | x | x | x | x
COc1cc(C=C2C(=O)c3ccccc3C2=O)ccc1O | n | 93.7 | 93.3 | n | n | n | 90.6 | 97.3 | 79.8 | 60.8
COC(=O)CSc1nnc(C2COc3ccccc3O2)n1-c1ccccc1 (stereo not given) | n | 76 | n | n | n | n | n | n | n | n
Cn1c(=O)n(C)c2cc(NC(=O)Cc3ccccc3[N+](=O)[O-])ccc21 | n | n | n | n | n | x | x | x | x | x
CCOC(=O)N=Nc1c(O)n(CC(=O)OC)c2ccccc12 | n | n | n | n | n | x | x | x | x | x
N#CC1(c2ccccc2)CCC(=NNS(=O)(=O)c2ccccc2)CC1 (stereo not given) | n | n | n | n | x | x | x | x | x | x
O=C(CCNS(=O)(=O)c1ccccc1Cl)OCc1nnc(-c2ccccc2Cl)o1 | n | n | n | n | x | x | x | x | x | x
Cn1cccc1C(=O)C(=O)Nc1ccc(F)c(F)c1 | 89 | 83 | 80 | n | n | n | n | 77 | 53 | n
CN(C)S(=O)(=O)c1ccc(NC(=S)NC(=O)C2CCC2)cc1 | n | n | n | n | n | x | x | x | x | x
O=C(COCc1cc(-c2ccc3c(c2)OCO3)on1)Nc1cccnc1 | n | n | n | n | n | x | x | x | x | x
CC(C)(CNC(=O)c1cccs1)CNC(=O)c1cccs1 | n | 84 | n | n | n | n | n | n | n | n
CCc1ccc2oc(-c3cccc(NC(=O)c4cccnc4)c3)nc2c1 | 61 | n | n | n | n | n | n | n | n | n
O=C(Nc1cccnc1)c1cc(-c2ccc3c(c2)OCO3)on1 | 77 | 96 | n | n | n | n | n | 62 | 79 | n
COc1ccc(N=C(C)C2=C(O)c3ccccc3C2=O)cc1 | 87 | 77 | 73 | n | n | n | 74 | 71 | n | n
O=C(O/N=C1/CCCc2occc21)c1ccc(F)cc1 | 87 | 88 | 83 | n | n | n | 88 | 79 | 66 | n
O=C1CN(C(=O)c2ccc(Cl)c(S(=O)(=O)N3CCc4ccccc43)c2)c2ccccc2N1 | 61 | n | n | n | n | n | n | n | n | n
O=C(c1cccc([N+](=O)[O-])c1)c1cc2ccccc2o1 | n | n | n | n | n | x | x | x | x | x
